Measured values from PubChem BioAssay.
Values without a mark were called inactive. The list shows a part of the results. The source made the active and inactive calls.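 How the source made its calls, unless noted: active means average inhibition above a cutoff equal to the mean inhibition of all tested compounds plus one SD (cut at about 70% in these data); inactive means the rest.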

Key:
[1] = biological target: Receptor-interacting serine/threonine-protein kinase 2 (Homo sapiens) (UniProt O43353); assay: inhibitors of RIPK2 association with NOD2 – fluorescence, CHO cells, BLA complementation, triplicate, confirmation (AID 624370;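 active means mean inhibition across replicates above a set limit taken from the earlier primary screen, cut at about 21% in these data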;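 further: 0% = DMSO-only wells and the high end = clavulanate BLA-blocked wells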); settings: CCF4 FRET, at 4.98 µM, hits give high values
Chain of Receptor-interacting serine/threonine-protein kinase 2 (Homo sapiens) (O43353 whole entry, looked up): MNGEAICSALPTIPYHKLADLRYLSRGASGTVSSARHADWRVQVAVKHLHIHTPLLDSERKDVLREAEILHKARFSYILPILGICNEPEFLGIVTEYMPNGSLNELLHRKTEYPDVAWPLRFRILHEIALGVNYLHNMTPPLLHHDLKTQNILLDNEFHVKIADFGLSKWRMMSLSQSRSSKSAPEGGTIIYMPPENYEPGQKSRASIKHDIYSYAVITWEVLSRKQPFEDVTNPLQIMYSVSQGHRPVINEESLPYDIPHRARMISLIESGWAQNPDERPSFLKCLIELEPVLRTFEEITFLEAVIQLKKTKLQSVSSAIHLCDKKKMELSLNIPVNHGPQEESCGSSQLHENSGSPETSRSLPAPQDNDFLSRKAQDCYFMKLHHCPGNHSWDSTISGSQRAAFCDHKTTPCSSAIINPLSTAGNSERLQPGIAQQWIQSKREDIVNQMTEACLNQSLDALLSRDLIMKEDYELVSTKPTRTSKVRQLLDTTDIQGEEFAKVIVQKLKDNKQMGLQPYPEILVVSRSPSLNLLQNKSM

[2] = BLA reporter readout interference – cell-based, CHO-K1 CMV-bla, CCF4 FRET, fluorescence, artefact control for NOD2-RIPK2 interaction inhibitor project, confirmation (AID 624371;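 active means mean inhibition above the low-control mean inhibition plus three low-control SD, cut at about 11% in these data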;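 further: 0% = DMSO only wells and 100% = clavulanate high control wells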); settings: CCF4 FRET ratio, counterscreen, at 4.98 µM, hits give high values
[3] = biological target: Photoreceptor-specific nuclear receptor (Homo sapiens) (UniProt Q9Y5X4); assay: retest of NR2E3-NCOR disrupting agonists – cell-based, luminescence, CHO-S two-hybrid, confirmation (AID 624378); settings: CHO-S mammalian two-hybrid NR2E3-NCOR, luciferase luminescence; at 3.98 µM; hits give high values;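 further: 0% = DMSO in NR2E3 cells and 100% = DMSO in cells lacking NR2E3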
Chain of Photoreceptor-specific nuclear receptor (Homo sapiens) (Q9Y5X4 whole entry, looked up, the tested form may be a part): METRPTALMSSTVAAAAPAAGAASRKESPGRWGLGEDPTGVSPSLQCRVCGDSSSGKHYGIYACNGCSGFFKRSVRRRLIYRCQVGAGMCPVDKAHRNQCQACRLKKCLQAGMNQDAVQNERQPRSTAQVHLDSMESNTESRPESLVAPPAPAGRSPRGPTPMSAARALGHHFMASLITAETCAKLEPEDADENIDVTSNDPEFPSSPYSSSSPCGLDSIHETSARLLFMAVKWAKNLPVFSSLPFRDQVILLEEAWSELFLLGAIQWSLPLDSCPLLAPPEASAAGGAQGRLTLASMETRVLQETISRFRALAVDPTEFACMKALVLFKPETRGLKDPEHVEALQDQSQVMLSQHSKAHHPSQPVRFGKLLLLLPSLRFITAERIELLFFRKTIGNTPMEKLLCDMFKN

[4] = nonselective effects on VP16 transactivation – cell-based, luminescence, CHO-S, high throughput, counter-screen for NR2E3 agonist project, confirmation (AID 624379;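 active means mean inhibition above a cutoff equal to the average over all tested compounds plus one standard deviation, cut at about 70% in these data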;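 further: 0% = DMSO with VP16-transfected cells and 100% = DMSO with cells lacking VP16; higher means less reporter light so more repression of VP16 activity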); settings: CHO-S GAL4-VP16 luciferase reporter, at 3.98 µM, hits give high values
[5] = biological target: (Lyso)-N-acylphosphatidylethanolamine lipase (Mus musculus) (UniProt Q8VD66); assay: mouse ABHD4 hydrolase blockers, triplicate – biochemical, fluorescence polarization, confirmation (AID 720658;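 active means mean inhibition across replicates above the hit cutoff set in the primary screen, cut at about 30% in these data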;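 further: 0% = wild-type ABHD4 with DMSO and 100% = catalytically dead S159A mutant with DMSO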); settings: purified mABHD4, FP-Rh probe fluorescence polarization; at 8.92 µM; hits give high values
Chain of (Lyso)-N-acylphosphatidylethanolamine lipase (Mus musculus) (Q8VD66 whole entry, looked up, the tested form may be a part): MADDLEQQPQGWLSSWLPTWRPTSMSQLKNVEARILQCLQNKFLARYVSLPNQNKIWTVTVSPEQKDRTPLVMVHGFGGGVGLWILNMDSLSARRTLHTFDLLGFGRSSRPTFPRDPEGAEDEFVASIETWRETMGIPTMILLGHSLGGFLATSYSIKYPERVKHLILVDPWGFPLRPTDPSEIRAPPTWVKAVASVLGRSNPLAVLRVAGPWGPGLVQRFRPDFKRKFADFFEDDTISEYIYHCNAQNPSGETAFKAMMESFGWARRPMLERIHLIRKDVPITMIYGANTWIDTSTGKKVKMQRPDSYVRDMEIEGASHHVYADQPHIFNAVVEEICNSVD

[6] = tested on: DAF-12 nuclear receptor (Heterodera glycines), GAL4-LBD fusion; assay: hgDAF-12 GAL4 fusion reporter activation, retest – cell-based, luminescence, HEK293, GAL4-LBD fusion, confirmation (AID 743050;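 active means mean activation over triplicate wells above the hit cutoff derived from the earlier primary screen, cut at about 11% in these data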;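 further: 0% = DMSO low control and 100% = 2 mM sodium butyrate high control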); settings: HEK293 GAL4-hgDAF12 luciferase reporter, agonist mode; at 6.8 µM; hits give high values; percent of butyrate response
[7] = biological target: Oxysterols receptor LXR-beta (Homo sapiens) (UniProt P55055); assay: nonspecific reporter activation via LXR – cell-based, luminescence, HEK293, H. glycines campaign, counter-screen for hgDAF-12 agonist project, confirmation (AID 743051;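 active means mean activation of the triplicate above a set limit carried over from the primary screen, none filed active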); settings: HEK293 Gal4-LXR luciferase reporter, 24 h; at 6.8 µM; hits give high values
Chain of Oxysterols receptor LXR-beta (Homo sapiens) (P55055 whole entry, looked up, the tested form may be a part): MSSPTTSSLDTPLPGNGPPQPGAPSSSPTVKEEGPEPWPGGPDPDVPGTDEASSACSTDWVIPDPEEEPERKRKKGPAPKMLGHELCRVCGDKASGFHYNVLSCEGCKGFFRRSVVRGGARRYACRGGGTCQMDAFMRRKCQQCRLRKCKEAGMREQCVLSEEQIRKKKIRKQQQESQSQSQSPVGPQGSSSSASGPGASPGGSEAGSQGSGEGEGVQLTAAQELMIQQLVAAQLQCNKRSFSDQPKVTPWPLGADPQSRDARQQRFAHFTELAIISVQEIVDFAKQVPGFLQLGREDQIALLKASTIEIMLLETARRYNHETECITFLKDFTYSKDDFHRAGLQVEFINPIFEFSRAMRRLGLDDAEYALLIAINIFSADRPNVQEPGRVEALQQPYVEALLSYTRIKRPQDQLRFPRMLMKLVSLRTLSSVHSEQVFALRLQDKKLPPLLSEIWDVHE

[8] = StAR promoter reporter inhibitors, counter-screen for LRH-1 inverse agonist project, cell-based, luminescence, high throughput (AID 651611; in the data active means inhibition above about 28%); settings: StAR promoter luciferase reporter counterscreen, at 3.6 µM, hits give high values
[9] = biological target: Nuclear receptor subfamily 5 group A member 2 (Homo sapiens) (UniProt O00482); assay: NR5A2 activity suppression in reporter cells – cell-based, luminescence, confirmation (AID 651613; in the data active means inhibition above about 42%;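 further: HEK293T cells co-transfected with LRH-1 and StAR promoter luciferase reporter; 0% = vehicle wells and 100% = parental cells lacking receptor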); settings: cell-based LRH-1 luciferase reporter, inverse agonism; at 3.6 µM; hits give high values
Chain of Nuclear receptor subfamily 5 group A member 2 (Homo sapiens) (O00482 whole entry, looked up): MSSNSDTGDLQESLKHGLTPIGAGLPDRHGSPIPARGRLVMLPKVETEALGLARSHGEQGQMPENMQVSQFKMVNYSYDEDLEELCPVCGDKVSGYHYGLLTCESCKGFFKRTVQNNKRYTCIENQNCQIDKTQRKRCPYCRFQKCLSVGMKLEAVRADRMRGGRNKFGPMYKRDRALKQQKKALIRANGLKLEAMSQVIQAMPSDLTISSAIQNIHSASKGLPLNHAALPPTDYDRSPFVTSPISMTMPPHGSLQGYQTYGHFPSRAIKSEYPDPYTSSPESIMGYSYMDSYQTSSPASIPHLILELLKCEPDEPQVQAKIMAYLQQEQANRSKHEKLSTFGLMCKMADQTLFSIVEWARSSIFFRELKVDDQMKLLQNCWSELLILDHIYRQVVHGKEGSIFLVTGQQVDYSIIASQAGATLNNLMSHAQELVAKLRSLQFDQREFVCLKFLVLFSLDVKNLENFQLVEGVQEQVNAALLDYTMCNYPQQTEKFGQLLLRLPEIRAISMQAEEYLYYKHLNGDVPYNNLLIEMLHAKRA

[10] = biological target: Steroidogenic factor 1 (Homo sapiens) (UniProt Q13285); assay: inverse agonism at SF1 nuclear receptor – cell-based, luminescence, high throughput, counter-screen for LRH-1 inverse agonist project (AID 651614; in the data active means inhibition above about 44%;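 further: cells cotransfected with StAR promoter reporter and SF1 expression vector; 0% = vehicle on cells with receptor and 100% = vehicle on cells lacking receptor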); settings: cell-based SF1 luciferase reporter, at 3.6 µM, hits give high values
Chain of Steroidogenic factor 1 (Homo sapiens) (Q13285 whole entry, looked up, the tested form may be a part): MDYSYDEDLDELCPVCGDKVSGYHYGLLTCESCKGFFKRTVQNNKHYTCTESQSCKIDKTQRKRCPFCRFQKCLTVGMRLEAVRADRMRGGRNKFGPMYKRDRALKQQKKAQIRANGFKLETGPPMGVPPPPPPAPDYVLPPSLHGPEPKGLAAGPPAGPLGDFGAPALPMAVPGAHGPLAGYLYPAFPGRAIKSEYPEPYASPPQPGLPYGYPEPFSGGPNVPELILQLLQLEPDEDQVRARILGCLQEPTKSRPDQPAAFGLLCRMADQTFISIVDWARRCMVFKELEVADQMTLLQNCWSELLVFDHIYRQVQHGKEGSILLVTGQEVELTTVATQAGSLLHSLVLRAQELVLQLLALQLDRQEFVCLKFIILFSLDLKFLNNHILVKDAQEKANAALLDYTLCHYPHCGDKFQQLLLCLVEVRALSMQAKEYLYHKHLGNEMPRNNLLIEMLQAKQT

[11] = compounds suppressing VP16-driven luciferase signal – cell-based, luminescence, high throughput, counter-screen for LRH-1 inverse agonist project (AID 651615; in the data active means inhibition above about 33%); settings: Gal4-VP16 luciferase reporter cells, at 3.6 µM, hits give high values
[12] = tested on: transactivating tegument protein VP16 (Human herpesvirus 1); assay: compounds suppressing VP16-driven luciferase signal – cell-based, luminescence, single concentration, counter-screen for SRC2 inhibitor project (AID 652007; in the data active means inhibition above about 36%); settings: cell-based VP16 transactivation luciferase reporter, at 8.9 µM, hits give high values
[13] = biological target: Nuclear receptor coactivator 2 (Homo sapiens) (UniProt Q15596); assay: inhibition of GAL4-SRC2 driven luciferase expression – cell-based, luminescence, HEK293, triplicate, confirmation (AID 652008;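 active means mean inhibition above 46.5%, the solvent-only control mean plus 3 SD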;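 further: 0% = DMSO-treated cells and 100% = Gossypol at 36 µM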); settings: HEK293 GAL4-SRC2 luciferase reporter, at 8.9 µM, hits give high values
Chain of Nuclear receptor coactivator 2 (Homo sapiens) (Q15596 whole entry, looked up, the tested form may be a part): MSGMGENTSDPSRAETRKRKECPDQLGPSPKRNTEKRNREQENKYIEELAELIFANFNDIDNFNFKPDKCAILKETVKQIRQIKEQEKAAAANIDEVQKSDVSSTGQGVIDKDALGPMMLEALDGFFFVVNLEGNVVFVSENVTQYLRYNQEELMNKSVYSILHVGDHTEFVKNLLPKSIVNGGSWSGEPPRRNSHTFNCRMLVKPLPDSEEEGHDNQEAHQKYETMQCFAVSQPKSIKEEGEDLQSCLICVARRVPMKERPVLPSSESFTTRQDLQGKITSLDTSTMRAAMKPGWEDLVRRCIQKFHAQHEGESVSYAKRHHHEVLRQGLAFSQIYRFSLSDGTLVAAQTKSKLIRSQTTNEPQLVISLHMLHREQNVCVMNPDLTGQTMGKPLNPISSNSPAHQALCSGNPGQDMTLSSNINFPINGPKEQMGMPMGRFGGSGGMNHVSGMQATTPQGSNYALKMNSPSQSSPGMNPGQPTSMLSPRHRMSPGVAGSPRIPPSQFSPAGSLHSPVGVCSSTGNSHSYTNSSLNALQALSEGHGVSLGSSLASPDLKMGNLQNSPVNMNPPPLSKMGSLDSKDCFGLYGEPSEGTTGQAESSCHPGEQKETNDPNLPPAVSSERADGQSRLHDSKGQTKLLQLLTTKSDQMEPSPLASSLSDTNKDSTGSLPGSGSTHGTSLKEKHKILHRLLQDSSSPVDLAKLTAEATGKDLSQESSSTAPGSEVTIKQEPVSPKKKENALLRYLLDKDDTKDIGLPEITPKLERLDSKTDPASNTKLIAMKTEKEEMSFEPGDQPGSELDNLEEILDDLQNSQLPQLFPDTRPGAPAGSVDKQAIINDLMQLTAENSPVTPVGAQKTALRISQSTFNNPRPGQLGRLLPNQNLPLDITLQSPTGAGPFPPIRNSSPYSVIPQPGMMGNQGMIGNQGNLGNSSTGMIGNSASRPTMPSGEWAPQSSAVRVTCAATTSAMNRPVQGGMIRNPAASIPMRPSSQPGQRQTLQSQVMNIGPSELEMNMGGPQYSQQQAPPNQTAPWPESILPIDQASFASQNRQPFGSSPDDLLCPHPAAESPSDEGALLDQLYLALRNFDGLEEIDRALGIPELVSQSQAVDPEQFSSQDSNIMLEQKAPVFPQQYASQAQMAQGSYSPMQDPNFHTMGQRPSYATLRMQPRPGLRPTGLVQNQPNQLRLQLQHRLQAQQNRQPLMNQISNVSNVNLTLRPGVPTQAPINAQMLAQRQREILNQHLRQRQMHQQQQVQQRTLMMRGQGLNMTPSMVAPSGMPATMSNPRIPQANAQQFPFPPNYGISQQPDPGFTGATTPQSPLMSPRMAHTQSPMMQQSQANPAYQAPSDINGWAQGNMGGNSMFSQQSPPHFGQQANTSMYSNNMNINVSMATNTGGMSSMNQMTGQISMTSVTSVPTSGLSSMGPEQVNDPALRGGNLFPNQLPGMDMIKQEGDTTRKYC

[14] = VP16-driven transactivation reporter suppression – cell-based, luminescence, HEK293, counter-screen for COUP-TFII antagonist project (AID 687007; in the data active means inhibition above about 13%); settings: HEK293 Gal4-VP16 luciferase reporter, at 8.5 µM, hits give high values
[15] = biological target: COUP transcription factor 2 (Homo sapiens) (UniProt P24468); assay: retest of COUP-TFII reporter suppressors – cell-based, luciferase reporter, HEK293, triplicate, confirmation (AID 687008;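 active means mean inhibition over three repeats above a set limit taken from the earlier primary screen, cut at about 38% in these data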;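 further: 100% = cells given the luciferase reporter alone without the COUP-TF2 vector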); settings: HEK293 NGFI-A luciferase reporter, luminescence; at 8.5 µM; hits give high values
Chain of COUP transcription factor 2 (Homo sapiens) (P24468 whole entry, looked up): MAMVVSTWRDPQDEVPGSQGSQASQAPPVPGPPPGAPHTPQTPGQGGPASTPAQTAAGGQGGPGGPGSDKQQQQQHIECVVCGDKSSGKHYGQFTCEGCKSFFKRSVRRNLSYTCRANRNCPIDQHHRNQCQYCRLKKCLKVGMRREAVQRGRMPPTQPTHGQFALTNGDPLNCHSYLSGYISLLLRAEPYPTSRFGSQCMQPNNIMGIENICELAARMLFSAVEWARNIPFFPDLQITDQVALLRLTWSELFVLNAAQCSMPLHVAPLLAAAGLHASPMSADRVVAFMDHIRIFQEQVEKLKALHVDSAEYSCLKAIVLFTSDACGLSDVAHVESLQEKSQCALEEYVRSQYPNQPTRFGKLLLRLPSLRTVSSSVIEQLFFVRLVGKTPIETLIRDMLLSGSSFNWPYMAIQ

## COc1cc(NS(=O)(=O)c2ccc3ccccc3c2)c2ncccc2c1
[1]
  inhibition: 35.7% (active)
[2]
  inhibition: 18.9% (active)
[3]
  inhibition: -24.6%
[4]
  inhibition: 31.6%

## Cc1ccc(NS(=O)(=O)c2ccc(-c3coc(C)n3)cc2)c(C)c1
[3]
  inhibition: 57.5%
[4]
  inhibition: 46.7%

## COc1ccc(CNS(=O)(=O)c2ccc(-c3cnc(C4CC4)o3)cc2)cc1
[3]
  inhibition: 48.2%
[4]
  inhibition: 55.8%

## O=C(Nc1nnc(-c2ccccc2)o1)c1cc(-c2cccs2)nc2ccccc12
[3]
  inhibition: 98.3% (active)
[4]
  inhibition: 12.6%

## O=C(O)c1ccc2c(c1)C(=O)N(c1ccc(/C=C/C(=O)c3ccccc3)cc1)C2=O
[1]
  inhibition: 5.5%
[2]
  inhibition: 0.39%
[5]
  inhibition: 0.6%
[6]
  activation: 1.47%
[7]
  activation: 0.05%

## COC(=O)c1ccc(NC(=O)c2ccccc2NS(=O)(=O)c2ccccc2)cc1
[3]
  inhibition: 77.4% (active)
[4]
  inhibition: 57.7%

## O=C1/C(=C\c2ccc([N+](=O)[O-])cc2)CS(=O)(=O)C/C1=C/c1ccc([N+](=O)[O-])cc1
[1]
  inhibition: 91.8% (active)
[2]
  inhibition: 4.33%
[3]
  inhibition: 96% (active)
[4]
  inhibition: 53.2%
[8]
  inhibition: 2.1%
[9]
  inhibition: 89.5% (active)
[10]
  inhibition: 79.7% (active)
[11]
  inhibition: 70.2% (active)

## CC1CCCCN1S(=O)(=O)c1ccc(C(=O)Nc2nnc(-c3cccs3)o2)cc1 (stereo not drawn)
[3]
  inhibition: 49.5%
[4]
  inhibition: 32%

## C/C(=N\NC(=S)NCc1ccccc1)c1ccc(Cl)cc1
[3]
  inhibition: -1.78%
[4]
  inhibition: -14.2%

## COc1ccc(-n2c(C)cc(C(=O)CSc3nnc(-c4cccs4)o3)c2C)cc1
[3]
  inhibition: 61.9%
[4]
  inhibition: 66.9%
[12]
  inhibition: 20%
[13]
  inhibition: 33.9%
[14]
  inhibition: 0.72%
[15]
  inhibition: 34.1%

## COc1ccc(CNS(=O)(=O)c2ccc(NC(=O)N3CCCCC3)cc2)cc1
[3]
  inhibition: 55.3%
[4]
  inhibition: 52.4%

## COc1ccc(S(=O)(=O)N2CCN(C(C)C(=O)Nc3ccc(C(C)C)cc3)CC2)cc1 (stereo not drawn)
[3]
  inhibition: -2.85%
[4]
  inhibition: -0.89%

## COc1ccccc1CNc1nc(Nc2ccccc2Cl)c2sccc2n1
[3]
  inhibition: 93.1% (active)
[4]
  inhibition: 86.4% (active)
[14]
  inhibition: -3.83%
[15]
  inhibition: 29.8%

## c1ccc(C(=NNc2nc3ccccc3s2)c2ccccn2)cc1
[3]
  inhibition: 22.6%
[4]
  inhibition: 11.6%

## O=C(CCC(=O)N1CCN(S(=O)(=O)c2ccc(Cl)cc2)CC1)NCc1cccc(C(F)(F)F)c1
[3]
  inhibition: 93.6% (active)
[4]
  inhibition: 81.6% (active)
[14]
  inhibition: 7.21%
[15]
  inhibition: 53.4% (active)

## Cn1c(Cc2cccc3ccccc23)nnc1SCC(=O)N1CCN(c2cccc(Cl)c2)CC1
[3]
  inhibition: 78.1% (active)
[4]
  inhibition: 30.7%
[14]
  inhibition: -7.02%
[15]
  inhibition: 30.3%

## CN(Cc1cn(Cc2ccc(C(F)(F)F)cc2)nn1)C1CN(Cc2cn(Cc3ccc(C(F)(F)F)cc3)nn2)S(=O)(=O)C1 (stereo not drawn)
[3]
  inhibition: 86.8% (active)
[4]
  inhibition: 63.3%

## O=C(CSc1nc(Nc2ccccc2)nc(N2CCOCC2)n1)Nc1cc(Cl)ccc1O
[3]
  inhibition: 31.7%
[4]
  inhibition: 20.4%

## COc1cccc(NS(=O)(=O)c2ccc(-c3coc(C)n3)cc2)c1
[3]
  inhibition: 10.9%
[4]
  inhibition: 37.3%

## CCC1(C)Cc2c(sc3[nH]c(=S)n(Cc4ccccc4)c(=O)c23)CO1 (stereo not drawn)
[3]
  inhibition: 70.9% (active)
[4]
  inhibition: 34.4%

## Cc1cccc(NC(=O)c2ccc(COc3ccccc3[N+](=O)[O-])o2)n1
[3]
  inhibition: 10%
[4]
  inhibition: 26.1%

## CN(C(=O)CN1CCN(c2cc(-c3ccc(OCc4ccccc4)cc3)ncn2)CC1)c1ccccc1
[3]
  inhibition: 51.3%
[4]
  inhibition: 52.7%
[8]
  inhibition: 14.7%
[9]
  inhibition: 46.5% (active)
[10]
  inhibition: 46.4% (active)
[11]
  inhibition: 25.7%
[14]
  inhibition: 1.06%
[15]
  inhibition: 31.7%

## COc1cc(CC(=O)Nc2nc(-c3ccc(F)c(F)c3)cs2)cc(OC)c1OC
[3]
  inhibition: 94.2% (active)
[4]
  inhibition: 86.9% (active)
[14]
  inhibition: -0.07%
[15]
  inhibition: 44.8% (active)

## O=C1C=C(c2ccnc3cc(Cl)ccc23)C[C@@H](c2ccc3c(c2)OCO3)C1
[3]
  inhibition: 91.6% (active)
[4]
  inhibition: 76.5% (active)
[14]
  inhibition: 2.65%
[15]
  inhibition: 44.8% (active)

## CCOC(=O)N1CCN(C(=O)C2CCN(c3ncnc4c3sc3cccc(F)c34)CC2)CC1
[3]
  inhibition: 92% (active)
[4]
  inhibition: 70.3%
[14]
  inhibition: -7.67%
[15]
  inhibition: 27.1%
